From PubChem
BAZ2B block: blocks human BAZ2B. AlphaScreen BAZ2B-H3K14Ac peptide displacement. Potency, µM (doses to about 114 µM), for the others: top-dose activity change, negative = inhibition, hits mostly inhibitors. 4.4% of 360,000 active. AID 504333; further: on the % scale 0 is the no-effect control and ±100 the full control effect; nearly all actives have a fitted effect of over 60% in size
Target sequence (Q9UIF8 whole entry, looked up): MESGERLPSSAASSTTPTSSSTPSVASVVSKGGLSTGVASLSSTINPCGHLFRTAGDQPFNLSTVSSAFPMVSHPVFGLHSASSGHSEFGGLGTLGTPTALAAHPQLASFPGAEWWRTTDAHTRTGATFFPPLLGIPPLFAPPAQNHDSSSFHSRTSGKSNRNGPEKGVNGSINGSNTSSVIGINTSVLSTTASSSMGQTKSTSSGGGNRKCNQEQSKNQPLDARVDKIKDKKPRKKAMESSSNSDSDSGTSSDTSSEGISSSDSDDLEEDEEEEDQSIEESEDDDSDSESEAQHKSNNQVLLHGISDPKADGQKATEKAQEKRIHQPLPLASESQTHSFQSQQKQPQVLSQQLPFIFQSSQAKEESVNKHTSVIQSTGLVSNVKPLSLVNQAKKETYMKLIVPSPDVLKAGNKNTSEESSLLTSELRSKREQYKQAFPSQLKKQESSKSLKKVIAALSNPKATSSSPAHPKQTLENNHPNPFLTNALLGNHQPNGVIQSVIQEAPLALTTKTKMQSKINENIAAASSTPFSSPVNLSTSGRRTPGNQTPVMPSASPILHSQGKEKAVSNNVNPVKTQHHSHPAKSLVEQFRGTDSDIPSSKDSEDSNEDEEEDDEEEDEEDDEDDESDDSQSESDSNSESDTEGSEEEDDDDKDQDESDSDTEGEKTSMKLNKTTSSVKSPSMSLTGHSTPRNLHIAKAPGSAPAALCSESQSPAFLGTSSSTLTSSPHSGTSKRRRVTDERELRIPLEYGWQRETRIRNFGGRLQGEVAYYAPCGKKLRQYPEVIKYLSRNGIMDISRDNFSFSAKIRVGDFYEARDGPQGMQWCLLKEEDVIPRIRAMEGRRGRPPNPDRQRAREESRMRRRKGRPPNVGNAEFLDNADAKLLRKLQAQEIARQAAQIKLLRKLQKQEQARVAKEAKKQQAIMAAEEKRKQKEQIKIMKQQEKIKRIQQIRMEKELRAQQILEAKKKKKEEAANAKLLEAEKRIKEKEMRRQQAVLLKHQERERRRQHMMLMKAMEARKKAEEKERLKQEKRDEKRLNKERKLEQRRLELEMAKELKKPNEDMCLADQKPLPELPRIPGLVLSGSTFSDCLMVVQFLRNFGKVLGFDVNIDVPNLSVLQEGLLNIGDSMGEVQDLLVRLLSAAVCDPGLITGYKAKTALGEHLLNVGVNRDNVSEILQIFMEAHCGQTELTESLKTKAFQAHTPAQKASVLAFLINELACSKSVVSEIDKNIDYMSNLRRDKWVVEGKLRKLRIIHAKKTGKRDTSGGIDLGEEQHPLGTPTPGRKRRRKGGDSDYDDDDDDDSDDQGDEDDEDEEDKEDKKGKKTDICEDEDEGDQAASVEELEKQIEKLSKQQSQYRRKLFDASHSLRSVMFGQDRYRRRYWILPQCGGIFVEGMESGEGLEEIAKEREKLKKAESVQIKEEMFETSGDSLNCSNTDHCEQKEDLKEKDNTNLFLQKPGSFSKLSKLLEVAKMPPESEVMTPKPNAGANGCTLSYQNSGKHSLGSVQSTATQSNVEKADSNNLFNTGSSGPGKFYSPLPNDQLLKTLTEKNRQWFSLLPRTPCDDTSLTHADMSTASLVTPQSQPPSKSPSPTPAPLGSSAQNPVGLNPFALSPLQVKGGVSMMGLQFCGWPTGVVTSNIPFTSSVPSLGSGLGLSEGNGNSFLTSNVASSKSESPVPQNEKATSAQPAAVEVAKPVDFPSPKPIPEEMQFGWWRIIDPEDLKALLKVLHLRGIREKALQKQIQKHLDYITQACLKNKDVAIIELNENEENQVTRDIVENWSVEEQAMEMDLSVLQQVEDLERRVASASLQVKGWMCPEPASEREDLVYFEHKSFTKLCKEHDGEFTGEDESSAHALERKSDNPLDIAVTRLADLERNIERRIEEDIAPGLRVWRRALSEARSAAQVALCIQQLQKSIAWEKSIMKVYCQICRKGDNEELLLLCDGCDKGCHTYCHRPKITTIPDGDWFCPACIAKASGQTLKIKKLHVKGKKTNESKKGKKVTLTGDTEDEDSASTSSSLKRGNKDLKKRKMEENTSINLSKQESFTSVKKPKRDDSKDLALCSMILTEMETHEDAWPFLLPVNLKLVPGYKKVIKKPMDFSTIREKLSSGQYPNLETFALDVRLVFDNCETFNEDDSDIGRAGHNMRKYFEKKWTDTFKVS
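AlphaScreen displacement of biotin-H3(5-23)K14Ac peptide (50 nM final) from BAZ2B (50 nM final) in PBS pH 7.4, 0.01% Tween-20; complex preformed 30 min RT, then compounds (top 110 uM) 30 min RT, beads 20 min dark.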
HP1b chromo inh: blocks HP1-beta chromodomain binding to methylated histone tails. P83916. AlphaScreen HP1-beta / biotin-H3K9me3 peptide binding. Potency, µM (series often up to 114 µM), for the others: at the top dose activity change, negative = inhibition, usual class: inhibitors. 0.56% of 390,000 active. AID 540317; further: nearly all actives have a fitted effect of over 70% in size
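Compound inhibition of the preformed complex between 50 nM HP1-beta and 50 nM biotinylated H3K9me3 peptide was read by AlphaScreen. Buffer was PBS pH 7.4 with 0.01% Tween-20. Incubations ran 30 min at room temperature, with 10 ug/mL donor/acceptor beads.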
G9a inh: inhibitors of human histone lysine methyltransferase G9a; G9a H3K9 monomethylation, AlphaScreen, 2 h; Potency, µM (titrated, usually from 102 µM), inactives show top-dose activity, negative = inhibition, usual class: inhibitors; Q96KQ7; AID 504332; 8.8% of 350,000 active; further: on the % scale 0 is the no-effect control and ±100 the full control effect; nearly all actives have a fitted effect of over 75% in size
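G9a (20 nM) preincubated 15 min RT with compounds, then 500 nM biotinylated H3K9 peptide and 20 uM SAM added; 2 h RT reaction. Monomethyl-H3K9 product detected by AlphaScreen with anti-H3K9me1 antibody, streptavidin donor and anti-rabbit IgG acceptor beads.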
JMJD2A Tudor: JMJD2A Tudor domain (human) inhibition | Potency, µM (doses to about 114 µM), inactives show top-dose activity change, negative = inhibition, usual class: inhibitors | AID 504339 | 4.4% of 390,000 active | AlphaScreen JMJD2A-Tudor / H3K4me3 peptide binding; further: on the % scale 0 is the no-effect control and ±100 the full control effect; nearly all actives have a fitted effect of over 50% in size
Sfp inh: inhibitors of Bacillus subtilis Sfp phosphopantetheinyl transferase. AID 1490. Q9F4F7. 3.5% of 310,000 active. Biochemical Sfp PPTase activity, qHTS. Potency, µM, for the others: largest response in the series, negative = inhibition, most hits filed as inhibitors;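 further: the enzyme is Sfp with the accession as filed and its product quenches rhodamine fluorescence; 0% = enzyme reaction without inhibitor and -100% = no enzyme wells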
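Reaction rates are the 30-min fluorescence difference (ex 525, em 598 nm) in wells containing 15 nM Sfp, 5 uM rhodamine-CoA and 12.5 uM BHQ-2-YbbR at pH 7.6 with 10 mM MgCl2.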
L3MBTL1 block: L3MBTL1 (human) inhibition; AlphaScreen L3MBTL1–H3K9me1 peptide binding; Potency, µM (series often up to 57.1 µM), for inactives: top-dose activity, negative = inhibition, hits mostly inhibitors; 0.66% of 230,000 active; further: on the % scale 0 is the no-effect control and ±100 the full control effect; nearly all actives have a fitted effect of over 60% in size
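Displacement of a biotinylated histone H3(1-15) peptide monomethylated at Lys9 (75 nM) from L3MBTL1 (50 nM) was measured by AlphaScreen after a 30 min room-temperature compound incubation; cefsulodin titration served as intraplate control.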
Active calls of the source: *; ? = inconclusive; . = no result given; ! = not confirmed by another sample; [ ] = remark or other dose. Sampled rows, rich in hits. Any-hit rate of the full collection: about 12%. The call rests on the fitted dose curve; in most records, active means well fitted curve in the direction sought with a large enough effect; inconclusive means small, poorly fitted or top-dose-only effect, or another doubt; inactive means no such curve, though single readings can be large; an effect the other way counts as inactive or inconclusive. Potency means the concentration at half of the fitted maximal effect.

SMILES	BAZ2B block	HP1b chromo inh	G9a inh	JMJD2A Tudor	Sfp inh	L3MBTL1 block
COc1ccc(OC)c(CNC(=O)c2ccccc2NC(=O)c2nsc3ccccc23)c1	-7%	4%[57 µM]	-8%[59 µM]	-10%	.	.
CCC(C)NC(=O)CCn1c(-c2ccccc2)cc(C(C)=O)c1C (centres undefined)	50µM*	19%	15%	2%[57.1 µM]	0%	7%
Oc1ccc(-c2n[nH]c(=S)n2Cc2ccco2)cc1	-29%	-9%	2.8µM*	3.5µM*	-2%	.
CCOc1ccccc1NC(=O)c1c(NCc2cccs2)sc2c1CCCCC2	-3%	0%	?	-23%	.	.
COc1cc(-c2n[nH]c(=S)n2-c2cccc(C(F)(F)F)c2)cc(OC)c1OC	5%	13%	?	89µM*	-20%	30%
CCCCCCCCCCCCC(C(=O)O)C(C)C(=O)O (centres undefined)	.	.	7%[2.33 µM]	.	-11%	.
Clc1ccc(CN(CCCNc2ncnc(NCCCc3cnc[nH]3)n2)c2ccc(Br)cn2)cc1Cl	.	.	.	35µM*	.	.
Cc1ccc(C(=O)N/C(=C\c2ccc(Br)cc2)c2nc(=S)[nH][nH]2)cc1	?	-18%	15%	45µM*	1%	-12%
COc1ccc(N2CCC(CNC(=S)Nc3cc(C)cc(C)c3)C2)cc1 (centres undefined)	3.2µM*	16µM*	?	20µM*	2%	.
CCCc1cc(=O)[nH]c(SCC(=O)N2CCN(c3ccccc3OC)CC2)n1	-13%	46%	3%[59 µM]	-10%	.	.
O=C(CN1C(=O)S/C(=C\c2ccc(-c3cc(C(=O)O)ccc3Cl)o2)C1=O)Nc1ccc2c(c1)OCO2	8.9µM*	.	?	.	-3%	.
O=S(=O)(c1cccc(Cl)c1)N1CN(CC2CCCO2)c2nc3ccccc3nc21 (centres undefined)	?	18%	.	-29%	2%	.
CCn1c2ccccc2c2cc(NC(=O)CSc3nnc(C4CC4)n3Cc3ccco3)ccc21	-8%	3%	10µM*	-32%	-7%	?
CCOC(=O)C1CCN(Cc2ccc(OC)c(C)c2OC)CC1	50µM*	?	?	1.1µM*	0%	2%
CC(C)OCCCN1CN(S(=O)(=O)c2ccccc2)c2nc3ccccc3nc21	?	45%	32µM*	-6%	5%	-5%
COc1ccc(CCNC(=O)c2cc(Nc3cc(C)cc(C)c3)nc3ccccc23)cc1OC	.	40%	8%[59 µM]	-19%	.	.
CC(=O)NCCC(=O)Nc1cc(S(=O)(=O)N2CCCCC2)ccc1N1CCN(C)CC1	10%	6%	50µM*	?	.	-9%
O=C(c1ccc(O)cc1)c1ccc(C(=O)c2ccc(O)cc2)cc1	-1%	19%	2%	-6%	11%	5%
CCN(CC)c1ccc(/C=N/N2CCN(Cc3ccccc3Cl)CC2)c(O)c1	10µM*	?	11µM*	32µM*	-1%	-18%
O=C(O)/C=C/c1cccnc1	-3%	27%	16%[59 µM]	-3%	7%	9%
O=C1C=C(c2c(O)ccc3ccccc23)c2ccccc2C1=O	.	25µM*	.	40µM*	.	.
O=C(CSc1nnc(Cc2ccccc2)n1Cc1ccco1)NC12CC3CC(CC(C3)C1)C2	?	5%	3%[12.7 µM]	?	-12%	-17%
CCCCCCCC1=Cc2ccccc2C(CC(C)=O)N1C(=O)OC (centres undefined)	.	.	.	.	-9%	.
CC(C)c1ccc(NCCC(=O)c2cccs2)cc1	?	-17%	?	?	1%	-15%
COc1ccccc1NC(=S)N1CCN(Cc2ccc3c(c2)OCO3)CC1	-6%	3%	6%[59 µM]	-31%	7%	-3%
SMILES	BAZ2B block	HP1b chromo inh	G9a inh	JMJD2A Tudor	Sfp inh	L3MBTL1 block
CCn1c(SCC(=O)N(C)c2c(N)n(Cc3ccccc3)c(=O)[nH]c2=O)nc2ccccc21	2%	-20%	.	-3%	28µM*	11%
Cc1cc(C)cc(OCC(=O)N(Cc2ccc(N(C)C)cc2)C2CCS(=O)(=O)C2)c1 (centres undefined)	40µM*	?	-113%[59 µM]	63µM*	3%	-20%
N=c1c(S(=O)(=O)c2ccccc2)cc2c(=O)n3ccccc3nc2n1CCCN1CCOCC1	4%	5%	79µM*	-24%	-26%	.
CCCn1cnc2cc(NCc3cccs3)ccc21	?	-1%	18µM*	?	3%	-13%
CCC1CCCCN1S(=O)(=O)c1ccc(C(=O)N(CCCN(C)C)c2nc3cc4c(cc3s2)OCO4)cc1 (centres undefined)	?	-11%	56µM*	?	-12%	.
CCOC(=O)c1ccc(NC(=S)NNC(=O)C2(C)CC2(Cl)Cl)cc1 (centres undefined)	11%	-2%	10µM*	-18%	-6%	10%
Cc1ccc(-c2csc3nc(CN(C)Cc4ccccc4)[nH]c(=O)c23)cc1	.	66%	?	-18%	-21%	-16%
Cc1cc(C(F)(F)F)n(-c2nc(C(=O)NN)cs2)n1	-12%	23%	-8%	-4%	1%	16%
O=C(CSc1ccc2ccccc2c1)N1CCN(c2ccc(O)cc2)CC1	50µM*	-28%	16µM*	50µM*	50µM*	?
COc1cc(CN2CCN(S(=O)(=O)c3ccc(F)cc3)CC2)cc(OC)c1OC	5%	?	7.9µM*!	7.9µM*	?	0%
Cc1ccc(-c2nc(=S)c3c(n2CC2CCCO2)CC(C)(C)OC3)cc1 (centres undefined)	32%	18%	17%[12.7 µM]	-3%	-11%	.
CCC(Sc1ncc(S(=O)(=O)c2ccc(Cl)cc2)c(=O)[nH]1)C(=O)Nc1ccc(OC)cc1 (centres undefined)	-1%	-7%	-2%[59 µM]	-23%	.	.
COc1ccc(C(NC(=O)CN2C(=O)NC3(CCc4ccccc43)C2=O)c2ccc(OC)cc2)cc1 (centres undefined)	1%	0%	50µM*	-28%	.	-3%
COc1cc(C(=O)Nc2ccc(-c3cc(C(F)(F)F)nn3-c3ccccc3)cc2)cc(OC)c1OC	-23%	17%	-10%[59 µM]	-23%	.	.
COCCNc1nc2c(c(=O)n(C)c(=O)n2C)n1Cc1c(F)cccc1Cl	0%	17%	2%[59 µM]	-6%	.	.
CCOC(=O)Sc1nc2ncncc2[nH]1	.	?	.	3.5µM*	.	.
